According to the supplement of paper PMC6124720:
Counter-ions that a name gives are not always drawn. Unmarked numbers belong to inactive results.

Test system: Pseudogymnoascus destructans 20631-21
Test: growth activity index (DuctApe, 0 = no growth, 9 = maximal growth) (index 0-9); higher = more fungal growth (less inhibition), active = 0 or less; extreme values may be limits of the assay
Settings: temperature: 13 °C, YPD
[1] = concentration level (1-4, increasing; Biolog proprietary): 1
[2] = concentration level (1-4, increasing; Biolog proprietary): 2
[3] = concentration level (1-4, increasing; Biolog proprietary): 3
[4] = concentration level (1-4, increasing; Biolog proprietary): 4
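Further: biolog Phenotype Microarray plates PM21–25, OD595 followed daily over 11 days, growth curves converted to index, mean of two independent experiments.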

| Structure (SMILES) | growth activity index [1] | growth activity index [2] | growth activity index [3] | growth activity index [4] |
| --- | --- | --- | --- | --- |
| NCC(=O)O [Glycine hydrochloride] (Biolog plate: PM23) | 5 | 4 | 2 | 2 |
| [F-].[Na+] [Sodium Fluoride] (Biolog plate: PM24) | 4.33 | 4.67 | 5.33 | 4.67 |
| COc1ccc2cc3[n+](cc2c1OC)CCc1cc2c(cc1-3)OCO2 [Berberine Chloride] (Biolog plate: PM24) | 4 | 4.67 | 0.333 | 0.667 |
| O=C(O)CCC(=O)O [Succinic acid] (Biolog plate: PM25) | 3.33 | 3.33 | 3.67 | 3 |
| CCCCCCCCCCCC[N+](C)(C)C [Dodecyltrimethyl ammonium bromide] (Biolog plate: PM21) | 4.25 | 0 (active) | 0 (active) | 1 |
| O=NO [Sodium Nitrite] (Biolog plate: PM23) | 4.33 | 2.67 | 1 | 1.33 |
| NC(N)=S [Thiourea] (Biolog plate: PM21) | 2 | 0 (active) | 0 (active) | 0 (active) |
| OB(O)O [Boric acid] (Biolog plate: PM22) | 5.33 | 0.333 | 0 (active) | 0 (active) |
| C=C(CC[C@]12O[C@H](C(=O)O)[C@@](O)(C(=O)O)[C@](C(=O)O)(O1)[C@H](OC(=O)/C=C/[C@@H](C)C[C@@H](C)CC)[C@H]2O)[C@@H](OC(C)=O)[C@H](C)Cc1ccccc1 [Zaragozic acid A] (Biolog plate: PM24) | 5.67 | 5.33 | 0.667 | 0 (active) |
| N=C(N)c1ccc(OCCCCCOc2ccc(C(=N)N)cc2)cc1 [Pentamidine Isethionate] (Biolog plate: PM24) | 0.333 | 5.33 | 8 | 8 |
| CCCCCCCCCCCCCCCCOP(=O)([O-])OCC[N+](C)(C)C [Miltefosine] (Biolog plate: PM22) | 5 | 3 | 0 (active) | 0 (active) |
| O=P(O)(O)OP(=O)(O)O [Sodium pyrophosphate] (Biolog plate: PM24) | 5.67 | 4.67 | 4.67 | 4 |
| O=C(O)CN(CC(=O)O)c1ccccc1OCCOc1ccccc1N(CC(=O)O)CC(=O)O (Biolog plate: PM22) | 4.67 | 1.67 | 1.33 | 0.667 |
| O=c1cn[nH]c(=O)[nH]1 [6-Azauracil] (Biolog plate: PM24) | 4.67 | 4 | 4.67 | 2.67 |
| [I-].[K+] [Potassium iodide] (Biolog plate: PM22) | 0 (active) | 0 (active) | 0 (active) | 0 (active) |
| NC(=O)NO [Hydroxyurea] (Biolog plate: PM25) | 1 | 0.333 | 0 (active) | 0 (active) |
| N=C(N)c1ccccc1 [Benzamidine] (Biolog plate: PM22) | 4 | 0 (active) | 0 (active) | 0 (active) |
| [Cl][Mn][Cl] [Manganese chloride] (Biolog plate: PM21) | 4 | 5.25 | 4.5 | 4.5 |
| C[C@@H]1[C@H](O)[C@@H](C)/C=C/C=C/C=C/C=C/C=C/C=C/C=C/[C@H](O[C@@H]2O[C@H](C)[C@@H](O)[C@H](N)[C@@H]2O)C[C@@H]2O[C@](O)(C[C@@H](O)C[C@@H](O)[C@H](O)CC[C@@H](O)C[C@@H](O)CC(=O)O[C@H]1C)C[C@H](O)[C@H]2C(=O)O [Amphotericin B] (Biolog plate: PM24) | 0 (active) | 1.33 | 0 (active) | 0 (active) |
| NC(N)=NCCC[C@H](N)C(=O)NO [L-Arginine hydroxamate] (Biolog plate: PM22) | 5.67 | 5 | 3.33 | 0.667 |
| CN1CCN(CCCN2c3ccccc3Sc3ccc(C(F)(F)F)cc32)CC1 [Trifluoperazine] (Biolog plate: PM21) | 0 (active) | 0.25 | 3.5 | 6.25 |
| [Na+].[O]=[V](=[O])[O-] [Sodium metavanadate] (Biolog plate: PM22) | 5 | 4.33 | 5 | 3.67 |
